Data on 4 compounds can be found in PubChem BioAssay (EPA / NIEHS).

Common to all, as to conditions: mRNA level, 48 h; actives raise or lower the signal
Read-out in assay [1]: flavin-containing dimethylaniline monooxygenases 3 (FMO3), FMO3 (gene 2328)
As to the kind of experiment: LTEA_HepaRG_FMO3: Life Technologies and Expression Analysis (LTEA) Assay for flavin-containing dimethylaniline monooxygenases 3 (FMO3) using HepaRG (AID 2283453). The procedure, abridged: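 Differentiated HepaRG cells in serum-free induction medium, exposed 48 h in duplicate to 8 half-log concentrations up to 100 uM in 0.5% DMSO. FMO3 mRNA by qRT-PCR, normalized to ACTB, GAPDH, POLR2A; bidirectional fit vs DMSO.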

Read-out in assay [2]: Cytochrome P450 (CYP1A1), CYP1A1 (gene 1543)
As to the kind of experiment: LTEA_HepaRG_CYP1A1: Life Technologies and Expression Analysis (LTEA) Assay for Cytochrome P450 (CYP1A1) using HepaRG (AID 2283454). In short, it runs like this: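 Differentiated human HepaRG cells, after 48 h plating, exposed in duplicate for 48 h in serum-free induction medium to 8 half-log concentrations up to 100 uM in 0.5% DMSO. CYP1A1 mRNA by qRT-PCR, normalized to ACTB/GAPDH/POLR2A; bidirectional fit versus DMSO.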

Read-out in assay [3]: CFLAR gene, CFLAR (gene 8837)
As to the kind of experiment: LTEA_HepaRG_CFLAR: Life Technologies and Expression Analysis (LTEA) Assay for CFLAR gene using HepaRG (AID 2283455). In short, it runs like this:
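HepaRG, 48 h exposure, 8-pt conc-response (100 uM top, half-log), 0.5% DMSO vehicle, duplicates. CFLAR expression by qRT-PCR; ACTB/GAPDH/POLR2A normalization; gain or loss fit vs DMSO baseline.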

Read-out in assay [4]: Forkhead box O1 (FOXO1), FOXO1 (gene 2308)
As to the kind of experiment: LTEA_HepaRG_FOXO1: Life Technologies and Expression Analysis (LTEA) Assay for Forkhead box O1 (FOXO1) using HepaRG (AID 2283456). The procedure, abridged:
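Readout is FOXO1 transcript level by multiplexed qRT-PCR against three housekeeping genes, curve-fitted in both directions relative to 0.5% DMSO vehicle. Human HepaRG cultures received chemicals for 48 h, up to 100 uM in half-log steps.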

Read-out in assay [5]: growth arrest and DNA damage 45 (GADD45A), GADD45A (gene 1647)
As to the kind of experiment: LTEA_HepaRG_GADD45A: Life Technologies and Expression Analysis (LTEA) Assay for growth arrest and DNA damage 45 (GADD45A) using HepaRG (AID 2283458). The procedure, abridged: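 Cells plated and cultured 48 h, switched to serum-free induction medium, then dosed for 48 h (100 uM top, half-log dilutions, 0.5% DMSO). RNA was isolated and transcript measured by Fluidigm qRT-PCR.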

Read-out in assay [6]: Forkhead box O3 (FOXO3), FOXO3 (gene 2309)
Nature of the assay: LTEA_HepaRG_FOXO3: Life Technologies and Expression Analysis (LTEA) Assay for Forkhead box O3 (FOXO3) using HepaRG (AID 2283459). The procedure, abridged:
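HepaRG, 48 h post-dose; 8 conc., half-log from 100 uM, 0.5% DMSO, duplicates; serum-free induction medium. Readout: FOXO3 mRNA, TaqMan qRT-PCR, housekeeping-normalized. Bidirectional curve fit vs DMSO baseline.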

Read-out in assay [7]: growth arrest and DNA damage 45 (GADD45B), GADD45B (gene 4616)
Nature of the assay: LTEA_HepaRG_GADD45B: Life Technologies and Expression Analysis (LTEA) Assay for growth arrest and DNA damage 45 (GADD45B) using HepaRG (AID 2283461). The procedure, abridged: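 Differentiated human HepaRG cells in serum-free induction medium exposed 48 h in duplicate to eight concentrations, top 100 uM, half-log steps, 0.5% DMSO. GADD45B mRNA by TaqMan qRT-PCR, normalized to ACTB, GAPDH, POLR2A; bidirectional fit versus DMSO.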

Read-out in assay [8]: ABC Transporter (ABCC3), ABCC3 (gene 8714)
Nature of the assay: LTEA_HepaRG_ABCC3: Life Technologies and Expression Analysis (LTEA) Assay for ABC Transporter (ABCC3) using HepaRG (AID 2283462). In short, it runs like this: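 Differentiated human HepaRG cells exposed 48 h in serum-free induction medium, 0.5% DMSO vehicle, 8-point half-log series to 100 uM in duplicate. ABCC3 mRNA by qRT-PCR, normalised to ACTB, GAPDH, POLR2A; bidirectional fit vs DMSO.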

Read-out in assay [9]: ABC Transporter (ABCB11), ABCB11 (gene 8647)
Nature of the assay: LTEA_HepaRG_ABCB11: Life Technologies and Expression Analysis (LTEA) Assay for ABC Transporter (ABCB11) using HepaRG (AID 2283463). In short, it runs like this:
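ABCB11 transcript levels are read by Fluidigm TaqMan qRT-PCR after 48 h chemical treatment of human HepaRG cells. Concentrations span 100 uM downward in half-log steps with 0.5% DMSO; gain or loss is fitted against DMSO controls.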

Read-out in assay [10]: Broad substrate specificity ATP-binding cassette transporter ABCG2 (Homo sapiens) (UniProt Q9UNQ0)
Nature of the assay: LTEA_HepaRG_ABCG2: Life Technologies and Expression Analysis (LTEA) Assay for ABC Transporter (ABCG2) using HepaRG (AID 2283465). The procedure, abridged:
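Read-out is ABCG2 mRNA induction or loss quantified by qRT-PCR after 48 h chemical treatment of human HepaRG cells, normalized to three housekeeping genes. Concentrations reached 100 uM top in half-log steps; fitting was bidirectional against 0.5% DMSO.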

Read-out in assay [11]: ATP-citrate lyase (ACLY), ACLY (gene 47)
Nature of the assay: LTEA_HepaRG_ACLY: Life Technologies and Expression Analysis (LTEA) Assay for ATP-citrate lyase (ACLY) using HepaRG (AID 2283466). The procedure, abridged:
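HepaRG, 48 h exposure, 8-pt half-log dilutions (top 100 uM), 0.5% DMSO. Readout: ACLY mRNA, TaqMan qRT-PCR, housekeeping-normalized (ACTB/GAPDH/POLR2A). Bidirectional curve fit vs DMSO.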

Read-out in assay [12]: Peroxisomal acyl-coenzyme A oxidase 1 (ACOX1) gene, ACOX1 (gene 51)
As to the kind of experiment: LTEA_HepaRG_ACOX1: Life Technologies and Expression Analysis (LTEA) Assay for Peroxisomal acyl-coenzyme A oxidase 1 (ACOX1) gene using HepaRG (AID 2283467). In short, it runs like this: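 Measured by qRT-PCR against three housekeeping genes: ACOX1 transcript change in human HepaRG cells after 48 h dosing. Concentrations ran up to 100 uM in half-log steps. Curves were fitted bidirectionally relative to 0.5% DMSO.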

Read-out in assay [13]: Alkaline Phosphatase, Placental (ALPP) gene, ALPP (gene 250)
As to the kind of experiment: LTEA_HepaRG_ALPP: Life Technologies and Expression Analysis (LTEA) Assay for Alkaline Phosphatase, Placental (ALPP) gene using HepaRG (AID 2283468). In short, it runs like this:
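HepaRG cells plated 48 h, then exposed in duplicate for 48 h in serum-free induction medium to 8-point half-log series from 100 uM in 0.5% DMSO. ALPP mRNA by TaqMan qRT-PCR, normalized to ACTB/GAPDH/POLR2A; bidirectional fit versus DMSO.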

Read-out in assay [14]: Bcl-2 (BAD) gene, BAD (gene 572)
As to the kind of experiment: LTEA_HepaRG_BAD: Life Technologies and Expression Analysis (LTEA) Assay for Bcl-2 (BAD) gene using HepaRG (AID 2283469). In short, it runs like this: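 BAD transcript change, measured by qRT-PCR against three housekeeping genes and fitted in both directions relative to 0.5% DMSO, after 48 h chemical treatment of human HepaRG liver cells at concentrations up to 100 uM.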

Read-out in assay [15]: Alpha-fetoprotein (AFP) gene, AFP (gene 174)
Nature of the assay: LTEA_HepaRG_AFP: Life Technologies and Expression Analysis (LTEA) Assay for Alpha-fetoprotein (AFP) gene using HepaRG (AID 2283472). The procedure, abridged: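 HepaRG, single lot; 48 h post-plating -> serum-free induction medium; cpd 8-pt, 100 uM top, half-log, 0.5% DMSO, duplicate, 48 h. RNA -> qRT-PCR AFP, norm ACTB/GAPDH/POLR2A. Bidirectional fit vs DMSO.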

Read-out in assay [16]: ABC Transporter (ABCC2), ABCC2 (gene 1244)
Nature of the assay: LTEA_HepaRG_ABCC2: Life Technologies and Expression Analysis (LTEA) Assay for ABC Transporter (ABCC2) using HepaRG (AID 2283464). The procedure, abridged: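 Differentiated HepaRG cells in serum-free induction medium exposed 48 h to eight half-log concentrations up to 100 uM, 0.5% DMSO, in duplicate. ABCC2 mRNA measured by qRT-PCR (TaqMan, Fluidigm), normalized to ACTB, GAPDH and POLR2A. Fitted in both directions against DMSO.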

Read-out in assay [17]: Bcl-2 (BAX) gene, BAX (gene 581)
Nature of the assay: LTEA_HepaRG_BAX: Life Technologies and Expression Analysis (LTEA) Assay for Bcl-2 (BAX) gene using HepaRG (AID 2283470). The procedure, abridged:
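HepaRG (human liver), 48 h exposure, duplicate wells. 8-pt curve, half-log from 100 uM, 0.5% DMSO. BAX transcript by TaqMan qRT-PCR; ACTB/GAPDH/POLR2A normalization; gain or loss vs DMSO baseline.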

Read-out in assay [18]: ABC Transporter (ABCB1), ABCB1 (gene 5243)
Nature of the assay: LTEA_HepaRG_ABCB1: Life Technologies and Expression Analysis (LTEA) Assay for ABC Transporter (ABCB1) using HepaRG (AID 2283460). In short, it runs like this:
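Expression of ABCB1 was quantified by qRT-PCR against three housekeeping genes after human HepaRG cultures received test chemicals for 48 hours. Concentrations spanned eight half-log steps topping at 100 uM in 0.5% DMSO; gain or loss of signal was fitted relative to vehicle.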

Read-out in assay [19]: adenosine kinase (ADK) gene, ADK (gene 132)
Nature of the assay: LTEA_HepaRG_ADK: Life Technologies and Expression Analysis (LTEA) Assay for adenosine kinase (ADK) gene using HepaRG (AID 2283471). In short, it runs like this: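 ADK expression quantified by qRT-PCR, normalised to three housekeeping genes, after 48 h exposure of HepaRG cells to eight concentrations (top 100 uM, half-log steps, duplicate, 0.5% DMSO). Up- or down-regulation fitted relative to vehicle.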

Calls of active or inactive are those of the source. The calls were made as follows: active = hit-call score of the fitted dose curve at least 0.9, where 1 is the maximum; inactive = score below 0.9.

Sequence of Broad substrate specificity ATP-binding cassette transporter ABCG2 (Homo sapiens) (Q9UNQ0 whole entry, looked up): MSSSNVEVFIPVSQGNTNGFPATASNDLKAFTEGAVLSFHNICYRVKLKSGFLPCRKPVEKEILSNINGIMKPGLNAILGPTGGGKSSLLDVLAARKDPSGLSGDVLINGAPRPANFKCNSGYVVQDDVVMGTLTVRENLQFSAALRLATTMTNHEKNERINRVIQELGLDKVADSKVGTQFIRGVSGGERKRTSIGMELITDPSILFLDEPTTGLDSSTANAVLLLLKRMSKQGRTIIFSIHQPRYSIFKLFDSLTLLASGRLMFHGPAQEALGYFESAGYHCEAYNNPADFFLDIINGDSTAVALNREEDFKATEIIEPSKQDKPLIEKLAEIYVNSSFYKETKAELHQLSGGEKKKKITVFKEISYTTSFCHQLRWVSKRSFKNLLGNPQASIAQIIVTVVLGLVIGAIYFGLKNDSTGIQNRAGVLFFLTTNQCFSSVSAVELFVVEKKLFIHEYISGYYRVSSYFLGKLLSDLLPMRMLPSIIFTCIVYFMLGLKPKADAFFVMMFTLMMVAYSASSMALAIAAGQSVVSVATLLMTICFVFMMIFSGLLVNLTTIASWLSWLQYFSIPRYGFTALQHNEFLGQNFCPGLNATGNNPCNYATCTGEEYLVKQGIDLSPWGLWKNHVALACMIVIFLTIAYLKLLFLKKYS

In general, AC50 refers to the concentration giving half of the maximal activity seen. With `ClC1=C(Cl)[C@]2(Cl)[C@H]3[C@H]([C@@H]4C=C[C@H]3C4)[C@@]1(Cl)C2(Cl)Cl`, the outcome in assay [1], in [3], in assay [4], in assay [5], in assay [6] and in [7] was inactive. In addition, the compound was called inactive in [8], in [9], in assay [11], in assay [12], in assay [13] and in assay [14]. Besides, the concentration at half-maximal activity (AC50) in [2] was 38.3 µM (active); in assay [10], 9.92 µM (active); in assay [15] it was 50 µM (active).

With `N#CC(Br)(Br)C(N)=O`, the compound was classed as inactive in [1], in [2], in assay [3], in assay [4], in [5] and in [6]. In addition, the call in assay [8], in assay [9], in assay [16], in assay [10], in [11] and in assay [13] was inactive. In addition, the outcome in assay [14], in [17] and in assay [15] was inactive.

`CCN(CC)CCO`: the outcome in [2], in [3], in assay [4], in assay [5], in assay [6] and in assay [18] was inactive. The compound was classed as inactive in assay [7], in assay [8], in [9], in assay [16], in [10] and in assay [11]. For the same compound, the call in assay [12], in assay [13], in assay [14], in assay [19] and in assay [15] was inactive.

Regarding `CC(C)(C)C(O)(CCc1ccc(Cl)cc1)Cn1cncn1` (centres undefined), the concentration at half-maximal activity (AC50) in assay [2] was 6.47 µM (active); in assay [18], 3.45 µM (active); in assay [11], 6.24 µM (active); in assay [13], 80.3 µM (active); in assay [15], 62.2 µM (active). Also, the result in assay [3], in [4], in assay [5], in assay [6], in assay [7] and in assay [8] was inactive. The outcome in [9], in [16], in [10], in [12], in assay [14] and in assay [19] was inactive.
